Pf apPOL inh = Pf-apPOL DNA polymerase inhibition; Recombinant Pf-apPOL, molecular beacon fluorescence, 1.5 h; inhibition, % at 10 µM; 210,000 compounds, 0.25% hits
mHTT-CaM PPI inh = inhibitors of human mutant huntingtin-calmodulin interaction | inhibition, % at 15 µM | AlphaScreen His-mHTT/GST-CaM binding, luminescence | AID 1671202 | 190,000 compounds, 3.6% hits;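 also: 0% = both proteins with DMSO and 100% = one protein alone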
Target sequence (P42858 whole entry, looked up, stated change not applied): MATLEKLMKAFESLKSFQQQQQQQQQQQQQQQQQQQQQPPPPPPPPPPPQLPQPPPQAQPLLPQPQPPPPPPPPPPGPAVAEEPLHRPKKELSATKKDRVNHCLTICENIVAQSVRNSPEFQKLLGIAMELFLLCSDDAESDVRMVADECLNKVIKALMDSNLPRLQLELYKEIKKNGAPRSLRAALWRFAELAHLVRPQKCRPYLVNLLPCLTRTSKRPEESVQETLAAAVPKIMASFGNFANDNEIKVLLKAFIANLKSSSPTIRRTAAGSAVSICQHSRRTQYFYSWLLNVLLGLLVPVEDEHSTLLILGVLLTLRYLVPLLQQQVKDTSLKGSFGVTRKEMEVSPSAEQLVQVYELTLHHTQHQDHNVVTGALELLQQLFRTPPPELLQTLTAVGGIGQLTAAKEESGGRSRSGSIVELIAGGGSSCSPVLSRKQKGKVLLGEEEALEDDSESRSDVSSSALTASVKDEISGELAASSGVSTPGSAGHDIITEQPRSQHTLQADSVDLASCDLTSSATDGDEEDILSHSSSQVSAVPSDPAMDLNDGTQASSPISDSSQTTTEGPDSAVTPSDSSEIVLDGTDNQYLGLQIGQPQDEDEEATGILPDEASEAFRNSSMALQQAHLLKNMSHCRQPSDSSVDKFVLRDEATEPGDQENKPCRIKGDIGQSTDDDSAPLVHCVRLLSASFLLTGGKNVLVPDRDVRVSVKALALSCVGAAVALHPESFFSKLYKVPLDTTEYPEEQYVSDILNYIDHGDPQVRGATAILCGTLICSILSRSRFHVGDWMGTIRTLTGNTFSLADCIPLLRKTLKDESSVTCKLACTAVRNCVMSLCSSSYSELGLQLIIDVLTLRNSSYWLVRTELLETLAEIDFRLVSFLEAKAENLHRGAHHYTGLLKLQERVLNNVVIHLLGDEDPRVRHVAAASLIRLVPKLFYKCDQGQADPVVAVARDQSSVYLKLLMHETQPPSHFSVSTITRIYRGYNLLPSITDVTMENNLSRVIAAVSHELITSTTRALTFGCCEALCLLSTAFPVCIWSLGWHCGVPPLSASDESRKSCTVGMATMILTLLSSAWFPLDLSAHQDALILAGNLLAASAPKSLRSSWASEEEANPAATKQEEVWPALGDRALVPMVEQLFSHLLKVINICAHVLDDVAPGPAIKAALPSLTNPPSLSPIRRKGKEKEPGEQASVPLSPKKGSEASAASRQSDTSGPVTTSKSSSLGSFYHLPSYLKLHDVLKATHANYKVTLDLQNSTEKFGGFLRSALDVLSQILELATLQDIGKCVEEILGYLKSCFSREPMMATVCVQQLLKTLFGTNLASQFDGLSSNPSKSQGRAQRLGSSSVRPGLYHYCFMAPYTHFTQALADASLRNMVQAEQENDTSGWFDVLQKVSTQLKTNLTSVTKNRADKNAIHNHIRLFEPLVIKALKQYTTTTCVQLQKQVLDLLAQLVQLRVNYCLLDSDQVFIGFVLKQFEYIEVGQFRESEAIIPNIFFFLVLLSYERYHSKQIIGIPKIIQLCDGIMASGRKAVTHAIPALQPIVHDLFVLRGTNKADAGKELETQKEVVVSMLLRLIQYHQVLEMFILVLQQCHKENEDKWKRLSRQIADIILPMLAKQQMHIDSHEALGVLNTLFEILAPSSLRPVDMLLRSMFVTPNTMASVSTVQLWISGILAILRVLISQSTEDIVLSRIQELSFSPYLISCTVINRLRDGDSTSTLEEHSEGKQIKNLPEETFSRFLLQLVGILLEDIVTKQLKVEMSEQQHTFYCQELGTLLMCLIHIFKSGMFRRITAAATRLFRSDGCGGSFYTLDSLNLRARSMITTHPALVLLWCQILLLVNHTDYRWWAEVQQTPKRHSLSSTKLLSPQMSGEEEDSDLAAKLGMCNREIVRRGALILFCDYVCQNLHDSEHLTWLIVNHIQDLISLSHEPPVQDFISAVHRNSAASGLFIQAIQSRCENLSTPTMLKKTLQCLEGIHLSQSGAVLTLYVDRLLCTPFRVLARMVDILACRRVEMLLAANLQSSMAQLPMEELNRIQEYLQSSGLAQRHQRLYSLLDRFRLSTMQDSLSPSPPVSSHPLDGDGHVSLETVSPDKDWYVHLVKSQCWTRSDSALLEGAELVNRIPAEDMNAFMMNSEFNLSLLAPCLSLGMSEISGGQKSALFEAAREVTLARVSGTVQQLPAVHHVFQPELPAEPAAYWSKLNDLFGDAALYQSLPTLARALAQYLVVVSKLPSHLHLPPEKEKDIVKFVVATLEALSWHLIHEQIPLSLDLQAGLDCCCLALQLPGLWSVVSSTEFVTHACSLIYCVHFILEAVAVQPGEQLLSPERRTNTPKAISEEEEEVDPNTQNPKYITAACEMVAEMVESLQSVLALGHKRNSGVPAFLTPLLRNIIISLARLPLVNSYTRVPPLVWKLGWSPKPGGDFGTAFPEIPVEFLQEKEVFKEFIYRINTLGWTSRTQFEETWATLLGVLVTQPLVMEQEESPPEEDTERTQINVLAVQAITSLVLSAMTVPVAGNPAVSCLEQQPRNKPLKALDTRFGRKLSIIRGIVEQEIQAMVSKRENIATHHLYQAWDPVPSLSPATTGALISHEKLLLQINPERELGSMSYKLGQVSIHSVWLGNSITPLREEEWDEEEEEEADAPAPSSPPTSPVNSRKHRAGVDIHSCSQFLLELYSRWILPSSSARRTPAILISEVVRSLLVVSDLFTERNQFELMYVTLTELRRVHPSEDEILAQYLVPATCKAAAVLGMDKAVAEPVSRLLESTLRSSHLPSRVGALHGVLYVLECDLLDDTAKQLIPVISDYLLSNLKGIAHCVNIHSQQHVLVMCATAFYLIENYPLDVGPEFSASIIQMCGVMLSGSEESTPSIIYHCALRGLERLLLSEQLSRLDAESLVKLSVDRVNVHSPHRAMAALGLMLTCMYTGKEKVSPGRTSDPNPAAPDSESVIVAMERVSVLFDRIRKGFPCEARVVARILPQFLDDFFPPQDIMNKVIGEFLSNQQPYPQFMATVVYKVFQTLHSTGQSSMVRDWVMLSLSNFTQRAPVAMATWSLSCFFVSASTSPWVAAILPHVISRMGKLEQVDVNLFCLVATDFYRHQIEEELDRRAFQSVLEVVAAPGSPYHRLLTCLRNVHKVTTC
An asterisk follows results filed as active; · = no result shown. Hits are enriched below; roughly 3.6% of the tested compounds scored in any of these assays. Rule as the data show it: active = inhibition above about 50%; inactive = the rest.

SMILES	Pf apPOL inh	mHTT-CaM PPI inh
COc1cc(OC)cc(C(=O)N2CCC3(C2)C(=O)Nc2ccc(OC)cc23)c1 (configuration not stated)	-3	-2
O=c1oc2ccccc2c(O)c1C(c1cccnc1)c1c(O)c2ccccc2oc1=O	-4	7
CC12CCCCC1CCC1C2CCC2(C)C(O)C(=Cc3cccc(F)c3)CC12 (configuration not stated)	-3	-1
O=C(C1CCN(S(=O)(=O)N2CCCCCC2)CC1)N1CCC2(CC1)OCCO2	-10	-10
Clc1ccc(CN2CCN(c3ccccc3)CC2)c(Cl)c1	-3	26
O=C(Cc1ccc(F)cc1)N1CCCN(Cc2noc3ccccc23)CC1	-3	-1
CN1C2CCC1CC(N=Cc1ccccc1)C2 (configuration not stated)	-6	·
Fc1ccc2c(c1)[C@@H]1C=CC[C@@H]1[C@H](c1cccnc1)N2	·	17
COc1ccc2c(c1)C1(CCN(C(=O)NCC(C)C)C1)C(=O)N2C (configuration not stated)	0	-1
COc1ccc(CC(=O)N2CCCN(C3CCN(Cc4ccc(F)cc4)C3=O)CC2)cc1 (configuration not stated)	-3	31
O=C1C=CC(=O)c2c(O)cccc21	97*	·
Cc1nn(-c2ccccc2)c([Se])c1C=NC1CCCCC1	-1	63*
Nc1cc2nc3ccccc3nc2cc1O	0	100*
Cc1ccc[n+]([C-]([N+](=O)[O-])[N+](=O)[O-])c1	·	-7
COc1ccc(C=C2C(=O)NC(=S)NC2=O)cc1Br	64*	·
COc1cccc(CN2CCN(CCO)CC2)c1	-10	-1

Screening data from PubChem BioAssay.
